# Results: ChEMBL document CHEMBL1157539, “Thousands of chemical starting points for antimalarial lead identification” (Nature, 2010)
# Test system: HepG2
# Assay: GSK_TCMDC: Percent inhibition of human HepG2 cell line. Test compounds present at 10uM.
# Format: functional
row,Compound,Inhibition
1,CC(C)CCN(Cc1cncn1Cc1ccccc1F)C(=O)c1cncc(-c2ccccc2)c1,1%
2,CN1CCN(CCNc2c3ccccc3nc3c2ccc2ccccc23)CC1.Cl,76%
3,O=C(Nc1ccccc1)Nc1cccc(-c2cccc(-c3nc4cc(F)ccc4[nH]3)c2)c1,38%
4,CC1CCN(c2nc(C(=O)Nc3ccc(F)cc3C(F)(F)F)c(C(C)C)s2)CC1.O=C(O)C(F)(F)F,5%
5,CC1(C)N=C(N)N=C(N)N1OCCCOc1cc(Cl)c(Cl)cc1Cl.Cl,60%
6,CNCCNc1nccc(N2CCc3ncnc(Nc4ccc(OCc5cccc(F)c5)c(Cl)c4)c3C2)n1,30%
7,O=C(Nc1cccc(-c2cccc(-c3nc4ccccc4[nH]3)c2)c1)c1ccncc1,27%
8,CC[C@H](N/C(=N\c1ccc(-c2ccccc2)cc1)Nc1ccc(C#N)cc1O)c1ccccc1,0%
9,O=C(Nc1ccccc1)N(Cc1cccc(-c2ccc(CNC3CCCC3)cc2)c1)C1CCN(Cc2ccccc2)CC1.O=C(O)C(F)(F)F,100%
10,Cc1cccc(S(=O)(=O)Nc2cccc(CCN3CCC(N4CCCCC4)CC3)c2)c1,15%
11,CC(C)(C)c1ccc(CN2CCC(CNC(=O)c3cc(-c4ccccc4Cl)cs3)C2)cc1.O=C(O)C(F)(F)F (stereo unspecified),33%
12,CN(C)c1ccc(Br)c(Br)c1,17%
13,CC(C)(C)c1cc(NC2CC2)nc(-c2ccccn2)n1,7%
14,CCOC(=O)NOC(C(=O)O)c1ccccc1 (stereo unspecified),4%
15,CC(C)N1CCN(C(=O)c2ccc(CNCCCN3CCN(c4cccc(Cl)c4Cl)CC3)s2)CC1.Cl,51%
16,Cc1ccc(-c2nc3cc(C(=O)NC4CCN(Cc5ccccc5)CC4)ccc3[nH]2)cc1,20%
17,COc1cc2ccccc2c(OC)c1CNCCCCCCNCc1c(OC)cc2ccccc2c1OC.CS(=O)(=O)O,100%
18,CC(=O)Nc1ncc(C(=O)Nc2ccc(-c3cccc(-c4nc5cc(C(F)(F)F)ccc5[nH]4)c3)cc2)s1,79%
19,O=C(Nc1ccc(-c2ccc(-c3nc4cc(C(F)(F)F)ccc4[nH]3)s2)cc1)c1ccoc1,9%
20,CCCNCCc1ccc(NS(=O)(=O)c2cccc(-c3ccc(Cl)cc3)c2)cc1.Cl,36%
21,O=C(N[C@@H](Cc1ccccc1)CN1CCC(Oc2ccc(F)cc2)CC1)c1ccc(OCCCN2CCCCC2)cc1.O=C(O)C(F)(F)F,38%
22,Cc1cc(-c2cnc(N)c(-c3ccc(N4CCN(C)CC4)cc3)c2)cc(C)c1O,3%
23,CCOc1c(CNCCCNc2nc3ccccc3[nH]2)cc(I)cc1OC.Cl,42%
24,Cc1cc(NC(=O)NCCN2CCC(NS(=O)(=O)c3ccccc3F)CC2)c2ccccc2n1,0%
25,COc1ccccc1C1CN(Cc2coc3ccccc3c2=O)Cc2ccccc2O1 (stereo unspecified),4%
26,COc1ccc(NC(=O)[C@H](Cc2ccccc2)Nc2cc(C)nc(NCc3ccccc3C)n2)cc1.O=C(O)C(F)(F)F,16%
